PubChem BioAssay (NCI)
Values joined by “and” are separate entries in the source; they are usually repeats but may differ in a detail not shown here. Equal entries are not always repeated. Compounds without any hit were thinned out: in the full panel of roughly 83,000, 20% have a hit.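 Each cell line was grown in a 96-well plate and treated with one concentration of compound for 48 hours. Values below 10 were considered active.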 Active and inactive are the calls of the source.

Test system: HCT-15 colon
Assay: NCI-60 one-dose screen, 48 h (100 = growth as untreated, 0 = no growth, -100 = all killed)
Conditions: 10 µM
Procedure: Growth inhibition of the HCT-15 human tumor cell line is measured as a screen for anti-cancer activity. Cells are grown in 96 well plates and exposed to the test compound for 48 hours. Compounds are tested at a single concentration, which is 10^-5 M for most compounds. The reported endpoint is percent growth (GI% or GIPRCNT), where numbers from 0 - 100% represent growth inhibition, and numbers from -100% - 0 represent cell death. For example, a value of 40 represents 60% growth inhibition. A value of 0 means no net growth occurred over the course of the experiment. A value of -40 indicates 40% of cells at the beginning of the experiment died by the end of the experiment. A value of -100 means all cells are dead at the end of the experiment.
NCI-60 Human Tumor Cell Lines Screen was performed using the standard one-dose NCI protocol, which is described in more detail at https://dtp.cancer.gov/discovery_development/nci-60/default.htm.
Compounds with GIPRCNT values below 10 were considered active. Activity score was based on GIPRCNT using the following formula: […]
Score is 0 for GIPRCNT values of 100 or above, 50 for GIPRCNT values of 0, and 100 for GIPRCNT values of -100.

| Compound | growth |
| --- | --- |
| O=c1ccn2c(n1)OC1CC2OC1COC(c1ccccc1)(c1ccccc1)c1ccccc1 (stereo not given) | 97% (inactive) |

Same assay, conditions: 10 µM unless noted

| Compound | growth |
| --- | --- |
| COc1ccccc1OCC(O)CO (stereo not given) | 95.1% (inactive) and 105% (inactive) |
| Cc1cccc(Cl)c1N | 109% (inactive) |
| OC1CCCN(Cc2ccccc2)C1 (stereo not given) | 116% (inactive) |
| CN(C)C(=N)N=C(N)N | 83.1% (inactive) and 121% (inactive) |
| O=C(c1ccncc1)c1c(Cc2ccccc2)ccc2ccccc12 | 91.5% (inactive) |
| CC(=O)/C(N=Nc1ccc(S(=O)(=O)c2ccc(N=N/C(C(C)=O)=C(/C)O)cc2)cc1)=C(\C)O | 106% (inactive) |
| CC(C)(C)OC(=O)NCCc1ccc(N)cc1 | 111% (inactive) |
| CCOC(=O)c1ccc(C(=N)N)cc1 | 103% (inactive) |
| CCOC(=O)C(N)Cc1cc(I)c(O)c(I)c1 (stereo not given) | 107% (inactive) and 96.6% (inactive) |
| CN(C)C(=S)N(C)C | 102% (inactive) |
| CCCCC/C(C)=N\NC(N)=S | 79.4% (inactive) |
| Oc1cccnc1CN1CCOCC1 | 105% (inactive) and 104% (inactive) |
| NNC(=O)Nc1ccccc1 | 99.8% (inactive) |
| COc1ccc2nccc(Cl)c2c1 | 109% (inactive) |
| O=C(O)c1cccc(Br)c1 | 108% (inactive) and 102% (inactive) |
| NCCSSC/C=C\CSSCCN | 102% (inactive) |
| CCN(CC)Cc1cc2[nH]c3c4ccc(Cl)cc4ncc3c2cc1OC | 45.9% (inactive) and 16.8% (inactive) |
| COc1cc2c(cc1O)C(=O)CCCC2 | 95.3% (inactive) |
| Cn1c(N)c(N=O)c(=O)n(C)c1=O | 105% (inactive) and 101% (inactive) |

| Compound | growth |
| --- | --- |
| Cc1onc(-c2c(F)cccc2Cl)c1-c1ncc(-c2ccc(Cl)cc2)o1 | 29.5% (inactive) and 16.4% (inactive) |
| O=c1[nH]nnc2cc(Cl)ccc12 | 93.9% (inactive) and 104% (inactive) |
| Cc1cc(Cl)nc(Nc2ccccc2)n1 | 97.4% (inactive) |
| O=C1c2ccccc2CN1c1ccccc1 | 107% (inactive) |
| O=C1c2cccnc2-c2ncccc21 | 111% [100 µM] (inactive) |
| CN1C2C=CC(=O)C1C1C(=O)N(c3ccccc3)C(=O)C12 (stereo not given) | 42% (inactive) |
| CS(=O)(=O)OCC1NC(=O)C(COS(C)(=O)=O)NC1=O (stereo not given) | 91.8% (inactive) and 88.4% (inactive) |
| Cc1ccc(N)cc1S(=O)(=O)O | 107% (inactive) and 113% (inactive) |
| Cc1cc(O)c(C(C)C)cc1N=O | 94.3% (inactive) and 98.9% (inactive) |
| COC(=O)C(Cc1cn(C(C)=O)c2ccccc12)P(=O)(OC)OC (stereo not given) | 103% (inactive) |
| CC1(C)CC(=O)NC1=O | 110% (inactive) |
| O=C1C=CC(=O)N1Cc1ccco1 | 11.6% (inactive) |
| CCOP(C)(=O)/C(Cc1ccc(OC)c(OC)c1)=N\O (stereo not given) | 104% (inactive) |
| COc1cc(NCCCCCNC(C)C)c2ncccc2c1 | 96.7% (inactive) and 96.6% (inactive) |
| COc1cc(Cl)ccc1C | 14.3% (inactive) |
| CCCC(=O)Oc1ccc2ccccc2c1 | 109% (inactive) |
| O=C1C2=C(Nc3cc(Cl)ccc3N2)OC1c1c[nH]c2ccc(COc3ccccc3)cc12 (stereo not given) | 82% (inactive) |
| N#CC(=S)Nc1ccc(Cl)c(Cl)c1 | 13.6% (inactive) |
| Cc1cc2ccccc2c2cc3ccccc3cc12 | 82.4% (inactive) |

Same assay, conditions: 100 µM

| Compound | growth |
| --- | --- |
| O=c1ccn2c(n1)OC1CC2OC1COC(c1ccccc1)(c1ccccc1)c1ccccc1 (stereo not given) | 101% (inactive) |
